Assay [1] in a line: High-throughput drug toxicity screening in the BPDCN cell line Gen2.2 (AID 1224824; call rule not given here;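 note: cells exposed to compounds for 48 h before reading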). To be noted: Gen2.2 BPDCN cells; at 45.8 µM (top of the series) unless noted. Put shortly: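 Seed 500 exponentially growing Gen2.2 cells/well; add compounds by pin tool; incubate 48 h, 37 °C, 5% CO2; add CellTiter-Glo, 15 min RT; read luminescence. % activity vs DMSO (100%) and bortezomib (0%).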

Assay [2] in a line: High-throughput drug toxicity screening in the BPDCN cell line Cal-1 (AID 1224825; call rule not given here). To be noted: Cal-1 BPDCN cell viability, qHTS; at 45.8 µM (top of the series) unless noted. Put shortly: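 Exponentially growing Cal-1 cells, 500 per well in phenol red-free RPMI with 10% FBS, were exposed to compounds for 48 h at 37 °C, 5% CO2. Viability was read by CellTiter-Glo luminescence and normalised to DMSO (100%) and 9.2 uM bortezomib (0%).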

A short description of assay [3]: qHTS assay for measurement of the activity of small molecule inhibitors on Zika virus induced Caspase-3 activity in human iPSC derived neural progenitor cells (hNPCs) (AID 1224857). Note: % of control where 0% means no effect; nearly all actives have a fitted effect of over 65% in size. Put shortly:
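Values are percent inhibition of virus-induced caspase-3/7 signal, scaled between uninfected cells and ZIKV-infected cells. Infection used 2 FFU/cell for 6 h after 1 h compound exposure.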

A short description of assay [4]: qHTS assay for measurement of the activity of small molecule inhibitors on Zika virus induced Caspase-3 activity in human astrocytoma cells (AID 1224859).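 Note: plate controls were ZIKV-infected untreated cells for no effect and uninfected cells for full effect.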 Put shortly: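 Compound added 1 h pre-infection; ZIKV 2 FFU/cell on SNB-19 cells, 6 h, 37 C/5% CO2. Caspase-Glo 3/7 luminescence; values as % inhibition of ZIKV-induced caspase activity.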
The nature of assay [5]: qHTS Screen of the MIPE 4.0 Collection Against Ewings Sarcoma (RDES) (AID 1259252). Note: nearly all actives have a fitted effect of over 35% in size. Note: potency is the fitted concentration of half-maximal effect. Put shortly: (§1)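 Compound titrations go onto adherent log-phase cells 4 h after seeding, incubate 48 h at 37C, then CellTiter-Glo luminescence reports viability relative to DMSO and cell-free controls.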
Assay [6] in a line: qHTS Screen of the MIPE 4.0 Collection Against Ewings Sarcoma (TC71) (AID 1259253). Note: nearly all actives have a fitted effect of over 40% in size. Note: potency is the fitted concentration of half-maximal effect. Put shortly: as §1
The nature of assay [7]: qHTS Screen of the MIPE 4.0 Collection Against Ewings Sarcoma (EW8) (AID 1259255).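 For viability: 100% = DMSO-treated cells and 0% = medium-only wells without cells.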 Note: nearly all actives have a fitted effect of over 35% in size. Note: potency is the fitted concentration of half-maximal effect. Put shortly:
as §1

A short description of assay [8]: qHTS Screen of the MIPE 4.0 Collection Against Ewings Sarcoma (TC32) (AID 1259256). Note: nearly all actives have a fitted effect of over 45% in size. Note: potency is the fitted concentration of half-maximal effect. Put shortly:
as §1

Assay [9] is described as follows: P-glycoprotein substrates identified in KB-3-1 adenocarcinoma cell line, qHTS therapeutic library screen (AID 1346986). Note: nearly all actives have a fitted effect of over 60% in size. Put shortly:
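Resistance attributable to P-gp was assessed by comparing AC50 in KB-8-5-11 with parental KB-3-1 and by tariquidar reversal. Cells were exposed 72 h and viability read by CellTiter-Glo.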

Assay [10] in a line: P-glycoprotein substrates identified in KB-8-5-11 adenocarcinoma cell line, qHTS therapeutic library screen (AID 1346987). Note: % is set by controls: 0 for no effect and ±100 for the full control effect; nearly all actives have a fitted effect of over 65% in size. Put shortly:
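Steps: plate 500 KB-8-5-11 cells/well in DMEM + 10% FCS (colchicine removed); pin compounds in dose-response; incubate 72 h, 37 degree C, 5% CO2; add CellTiter-Glo, 5 min; read luminescence.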

Results filed as inconclusive are left out. The source made the active and inactive calls. Unless noted, calls come from the whole dose curve; as a rule, active = well fitted curve in the direction sought with a large enough effect; inconclusive = small, poorly fitted or top-dose-only effect, or another doubt; inactive = no such curve, though single readings can be large; an effect the other way counts as inactive or inconclusive.

As for `CNC(=O)c1ccc(Nc2cc(Nc3ccccc3S(=O)(=O)C(C)C)c3cc[nH]c3n2)nc1`, in assay [1], the cell viability, % of control (lower = more cytotoxic) came to 19.7%. In addition, the viability (% of control) in assay [2] was 3.36%. Besides, the Potency entry in [3] and in assay [4] was “inactive” each time. Besides, the Potency in assay [5] was 5.9 µM (active); in assay [6], 4.18 µM (active); in assay [7] it was 0.59 µM (active); in [8], 0.935 µM (active).

Consider `COc1ccc([C@@H]2CNC(=O)C2)cc1OC1CCCC1`, for which the cell viability, % of control (lower = more cytotoxic) in assay [1] worked out at 107%. Besides, the viability (% of control) in assay [2] came to 108%. Also, the Potency result in [3], in assay [4], in assay [9] and in assay [10] was “inactive” in each case. Besides, the Potency in assay [5] was 0.833 µM (active); in [6] it was 2.35 µM (active); in assay [7] it was 9.35 µM (active); in [8] it was 1.87 µM (active).

As to `O=C(Nc1cccc(Nc2ncc(Br)c(NCCc3cnc[nH]3)n2)c1)N1CCCC1`, in assay [1], the cell viability, % of control (lower = more cytotoxic) came out at 15.3%. Further, the viability (% of control) in [2] is 2.84%. Further, the Potency result in [3] and in assay [4] was “inactive” throughout. Besides, the Potency in [5] was 7.43 µM (active); in [6], 6.62 µM (active); in assay [7], 0.235 µM (active); in assay [8], 0.296 µM (active).

Turning to `CC(N[C@H]1CCCC[C@H]1NC(=O)c1ccc(Cl)cc1)c1cccc2ccccc12` (stereo not given in full), the cell viability, % of control (lower = more cytotoxic) in [1] turned out to be 114%. Also, the viability (% of control) in assay [2] is 20.6%. Further, the Potency result in assay [3], in assay [4], in [5], in assay [6] and in assay [7] was “inactive” throughout.

For the molecule `CC(=O)ON=C1C(c2c(O)[nH]c3cc(Br)ccc23)=Nc2ccccc21`, the cell viability, % of control (lower = more cytotoxic) in assay [1] worked out at 129%. Besides, in assay [2], the viability (% of control) stood at 17.5%. Moreover, the Potency result in assay [3] and in assay [4] was “inactive” in each case. For the same molecule, the Potency in assay [5] was 2.96 µM (active); in assay [6] it was 9.35 µM (active); in assay [7], 7.43 µM (active); in assay [8] it was 7.43 µM (active).

Regarding `CC(C)c1cnn2c(NCc3ccccc3)cc(NCCCCCCN)nc12`, the cell viability, % of control (lower = more cytotoxic) in [1] stood at 4.58%. Further, the viability (% of control) in [2] was determined as 3.93%. In addition, the Potency result in assay [3] and in assay [4] was “inactive” throughout. For the same molecule, the figures for the Potency in assay [5], in assay [6] and in assay [7] were 3.72 µM (active), 4.69 µM (active) and 18.7 µM (active), respectively.

Regarding `CO[C@@H]1[C@@H](O)[C@H](O)[C@@H](n2c3c(Cl)cccc3c3c4c(c5c6cccc(Cl)c6[nH]c5c32)C(=O)NC4=O)O[C@@H]1CO`, in [1], the cell viability, % of control (lower = more cytotoxic) is 12.9%. Besides, the viability (% of control) in [2] was 5.01%. Further, the Potency entry in assay [3], in assay [4] and in assay [8] was “inactive” in each case. For the same molecule, the results for the Potency in assay [5], in assay [6] and in [7] were 0.105 µM (active), 0.0935 µM (active) and 0.105 µM (active), respectively.

As for `Cn1cc(C2=C(c3c4n(c5ccccc35)CCC(CN)C4)C(=O)NC2=O)c2ccccc21` (stereo not given), the cell viability, % of control (lower = more cytotoxic) in assay [1] turned out to be 3.32%. For the same molecule, in [2], the viability (% of control) stood at 2.84%. Moreover, the Potency entry in [3] and in assay [4] was “inactive” in each case. The Potency in assay [5] was 16.6 µM (active); in assay [6], 16.6 µM (active); in assay [7] it was 18.7 µM (active); in assay [8], 20.9 µM (active).

`CCN(CC)CCCCNc1ncc2c(n1)N(C)C(=O)N(c1c(Cl)c(OC)cc(OC)c1Cl)C2`: the cell viability, % of control (lower = more cytotoxic) in assay [1] turned out to be 138%. The viability (% of control) in [2] is 50.4%. In addition, the Potency result in assay [3] and in assay [4] was “inactive” in each case. Further, the Potency in assay [5] is 20.9 µM (active); in [6] it was 20.9 µM (active); in assay [7] it was 18.7 µM (active); in [8] it was 20.9 µM (active).

For `COc1ccc(S(=O)(=O)Nc2cc(-c3c(O)ccc4ccccc34)c(O)c3ccccc23)cc1`, the cell viability, % of control (lower = more cytotoxic) in assay [1] worked out at 5.48%. Moreover, the viability (% of control) in assay [2] came to 3.97%. Besides, the Potency entry in assay [3] and in assay [4] was “inactive” in each case. Further, the Potency in assay [5] was 16.6 µM (active); in assay [6], 10.5 µM (active); in assay [7] it was 4.18 µM (active); in [8] it was 18.7 µM (active).

These data come from PubChem BioAssay (NCATS).
